# This is a sample that favours compounds with a hit; in the whole collection about 17% have one here.
# S2 tox – Viability Counterscreen for Primary qHTS for Inhibitors of ATXN expression. S2 cells (HEK-293 line with an ATXN2-luciferase reporter) viability, CellTiter-Fluor protease fluorescence, 24 h. Potency, µM (top dose mostly 56.7 µM), most hits filed as cytotoxic. 400,000 compounds, 0.49% hits; also: nearly all actives have a fitted effect of over 40% in size
# TGFb inhibitor – qHTS for Inhibitors of TGF-b; HepG2 CAGA-GFP TGF-b/SMAD3 reporter, GFP fluorescence, 18 h; TGF-beta stimulated, 500 pg/mL final; Potency, µM (highest dose often 46.1 µM), most hits filed as inhibitors; 410,000 compounds, 1.2% hits; also: nearly all actives have a fitted effect of over 65% in size
#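 TGF-beta reporter screen: HEPG2 CAGA-GFP, 1% FBS, 500 pg/mL TGF-beta final, 18 h; per-cell GFP summed per well; curves fitted and categorized by class.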
# DT40 TDP1 CPT – qHTS for Inhibitors of human tyrosyl-DNA phosphodiesterase 1 (TDP1): qHTS in cells in presence of CPT | AID 686979, 2013 | 420,000 compounds, 12% hits | chicken DT40 Tdp1-/-;hTDP1 cells + 20 nM CPT, ATP luminescence, 48 h | Potency, µM (highest dose often 46.2 µM), most hits filed as inhibitors; also: nearly all actives have a fitted effect of over 55% in size
#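 Chicken DT40 Tdp1-/- cells complemented with human TDP1, 400 cells/well, exposed to compounds plus 20 nM camptothecin for at least 48 h at 37 C; viability read as ATP content by CellTiter-Glo luminescence.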
# HepG2 viability – qHTS for Inhibitors of TGF-b: Cytotox Counterscreen; HepG2 CAGA-GFP viability, ATP luminescence, 18 h; Potency, µM (doses to about 46.1 µM), usual class: cytotoxic; 410,000 compounds, 0.76% hits
#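 CellTiter-Glo luminescence gave cytotoxicity after 18 hours at 37 degrees C. The cells were HepG2 CAGA-GFP in 1% FBS DMEM, stimulated with 500 pg/mL TGF-beta after compound addition. %Activity was normalised to no-cell wells (complete cell-killing) and DMSO (no toxicity), and curves were fitted and classified.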
# ATXN2 expr inh – Primary qHTS for Inhibitors of ATXN expression; Potency, µM (top dose mostly 57 µM), actives largely listed as inhibitors; 360,000 compounds, 0.72% hits; HEK-293 ATXN2-luciferase reporter, luminescence, 24 h; AID 1745845, 2022; also: nearly all actives have a fitted effect of over 55% in size
#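 ATXN2-luciferase reporter cells (luciferase flanked by upstream and downstream ATXN2 gene portions) were treated 24 h at 37 °C with compounds at up to 57 uM. SteadyGlo luminescence gave expression; GF-AFC fluorescence gave viability.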
# TDP1 cell noCPT – qHTS for Inhibitors of human tyrosyl-DNA phosphodiesterase 1 (TDP1): qHTS in cells in absence of CPT | AID 686978, 2013 | Potency, µM (series often up to 46.2 µM), hits mostly inhibitors | DT40 Tdp1-/- hTDP1 cells, no CPT, ATP luminescence, 48 h | 420,000 compounds, 15% hits; also: nearly all actives have a fitted effect of over 55% in size
#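 DT40 Tdp1-/-;hTDP1 cells, no CPT (DMSO vehicle only), 400 cells/well; compounds pin-transferred; ≥48 hr, 37 °C; CellTiter-Glo 30 min RT dark, luminescence read.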
# A number is an active result; – = inactive; ? = inconclusive; · = no result given; ! = a repeat was not active; [ ] = another dose, or the depositor's remark. Calls follow the shape of the dose curve; as a rule, active = well fitted curve in the direction sought with a large enough effect; inconclusive = small, poorly fitted or top-dose-only effect, or another doubt; inactive = no such curve, though single readings can be large; an effect the other way counts as inactive or inconclusive.
SMILES,S2 tox,TGFb inhibitor,DT40 TDP1 CPT,HepG2 viability,ATXN2 expr inh,TDP1 cell noCPT
O=C(Nc1ccccc1N1CCCC1)C1CCN(C(=O)c2ccc(F)cc2)CC1,–,–,–,–,–,–
O=C(NCc1cccc(F)c1)c1cccc2c1C(=O)c1ccc(Cl)cc1S2(=O)=O,–,–,?,–,–,–
CCCCSc1nnc(-c2ccc(C)cc2)c2ccccc12,–,–,21µM,–,–,18µM
CCOc1ccc(C(=O)N(CN2CCCC2=O)c2ccccc2)cc1,–,–,–,–,–,?
c1ccc(Sc2ccccc2CN2CCCC2)cc1,?,–,–,–,–,–
O=C(CN1CCCC1)NC(c1ccccc1)c1ccccc1,–,–,20.6µM,–,–,16.4µM
CCOc1ccc(N(CC(=O)N2CCN(c3ccc(F)cc3)CC2)S(=O)(=O)c2c(C)noc2C)cc1,–,–,25.9µM,–,–,?
O=C(Nc1ccc(OC(=O)c2ccccc2)c(-c2nc3ccccc3s2)c1)c1ccccc1,–,–,18µM,–,–,?
Cc1cc(C)cc(-n2ccnc2SCC(=O)Nc2ccc(C)cc2C)c1,–,?,16µM,–,–,21µM
COc1ccccc1-n1cnnc1SCC(=O)c1cc(C)n(Cc2cccs2)c1C,–,–,?,–,–,?
O=C(CCn1cnc2onc(-c3ccc(F)cc3)c2c1=O)Nc1ccc(F)c(Cl)c1,·,·,13µM,–,·,14.6µM
Cc1cc(C)c2c(NC(=O)c3ccccc3Cl)c(C(=O)Nc3ccc(C)c(C)c3)sc2n1,–,–,8.2µM,–,–,16.4µM
COc1ccc2[nH]cc(CCNc3ncncc3-c3ccccc3OC)c2c1,·,·,–,·,·,?
C[C@@H]1CN([C@H](C)CO)S(=O)(=O)c2ccc(C#Cc3ccccc3F)cc2O[C@@H]1CN(C)C(=O)Cc1ccccc1,·,–,15µM,–,?,13µM
C=CCOC(=O)C1=C[C@@H](c2csc3ccccc23)C[C@@H](OCCCCO)O1,?,?,–,–,–,–
CC(C)c1ccc(NC(=O)Nc2cnccn2)cc1,–,–,11.6µM,–,–,7.31µM
COc1ccc(C(N)c2csc(Nc3nncc4ccccc34)n2)cc1 (centres undefined),?,13µM,?,–,–,?
CC(C)c1ccc(NC(=O)c2snc3ccc(Cl)cc23)cc1,–,?,–,–,–,–
Oc1ccc(Cl)cc1C1C=C(c2ccc3c(c2)OCO3)NC(c2cc(Br)ccc2F)N1 (centres undefined),·,7.9µM,·,14µM,·,·
COc1cccc(NC(=O)C2CCC(CNS(=O)(=O)c3ccc4c(c3)CCCC(=O)N4)CC2)c1 (centres undefined),–,–,11.6µM,–,–,14.6µM
COc1ccc(C(=O)C(C)[n+]2ccc(C)c3ccccc32)cc1[N+](=O)[O-] (centres undefined),–,–,18µM,–,–,7.3µM
COc1cccc(CN(C)S(=O)(=O)c2cccs2)c1,–,–,?,–,–,–
CC(C)C1NC2(C(=O)c3ccccc3C2=O)C2C(=O)N(c3ccc(F)cc3)C(=O)C12 (centres undefined),–,–,26µM,–,–,26µM
COc1ccccc1NC(=O)N1CCN(Cc2nc3ccc(C)cc3o2)CC1,?,?,–,–,–,–
CCn1c2ccccc2c2cc(CN3CCN(S(C)(=O)=O)CC3)ccc21,?,–,15µM,–,–,16µM
SMILES,S2 tox,TGFb inhibitor,DT40 TDP1 CPT,HepG2 viability,ATXN2 expr inh,TDP1 cell noCPT
Cc1c(C(=O)NCc2ccccc2Cl)sc2nc3n(c(=O)c12)CCCC3,·,–,?,–,·,23µM
COCc1c(C(=O)N2CC3CCC2C3)cnn1-c1nccc(-c2ccccc2OC)n1 (centres undefined),–,·,–[9.04 µM],·,·,–
COc1ccc(S(=O)(=O)N2CCC(C(=O)NN3CCCCC3)CC2)cc1OC,–,–,–,–,–,–
COc1cc2c(NC3CCN(C)CC3)nc(N3CCCN(C)CC3)nc2cc1OCCCC(C)C,·,2.82µM,1.12µM,3.55µM,·,1.12µM
Cc1ccccc1NC(=S)NC(=O)/C=C/c1ccco1,–,–,–,–,–,–
COCCn1c(SCC(=O)Nc2cccnc2Cl)nc2cc(Cl)ccc2c1=O,–,–,–,–,–,–
O=C(N/N=C/c1ccccc1)c1n[nH]c2c1CCCC2,–,–,?,–,?,?
COc1ccc(C(=O)Nc2sc(C)c(-c3ccccc3)c2C#N)cc1OC,?,–,?,–,–,21µM
CCC(Cc1ccccc1)NC(=O)Cn1ncc2c3ccccc3n(Cc3ccc(F)cc3)c2c1=O (centres undefined),–,?,8.2µM,–,–,8.2µM
COc1ccc(/C=C/C(=O)OCC(=O)NC2CCS(=O)(=O)C2)cc1 (centres undefined),–,–,–,–,·,–
COc1ccc(NC(=O)Cn2nnnc2-c2ccccc2F)c(C)c1,·,–,–,–,·,–
COc1ccc(C2CC(=O)N(Cc3ccc(F)cc3)c3ccccc3S2)cc1 (centres undefined),?,16µM,·,–,?,·
Cc1cc(C)cc(OCC(=O)NNC(=O)c2ccccn2)c1,?,?,9.2µM,–,·,6.5µM
O=C(Nc1cccc(Cl)c1)OC1CCCCc2cccnc21 (centres undefined),–,–,13µM,–,–,?
CCN(c1ccccc1)S(=O)(=O)c1ccc(NC(=O)c2ccco2)cc1,–,–,?,–,–,?
CC(C)NC(=O)N(C)C[C@H]1Oc2cc(C#Cc3ccc(F)cc3)ccc2S(=O)(=O)N([C@H](C)CO)C[C@H]1C,?,–,23µM,–,?,?
O=C(NCc1ccccc1)C(c1ccncc1)N(C(=O)c1csnn1)c1cccc(F)c1 (centres undefined),–,–,–,–,–,–
CCN(CC(=O)Nc1c(F)cccc1F)C(=O)C(C)SCc1nc2sc(C)c(C)c2c(=O)[nH]1 (centres undefined),–,–,?,–,–,–
O=C(Nc1cccc(O)c1)c1noc2c1CCc1ccccc1-2,?,?,16.4µM!,–,–,?
COc1ccccc1-n1c(SCC(=O)N2CCOCC2)nc2ccccc2c1=O,?,–,–,–,–,–
